# Data: PubChem BioAssay (Tox21)
# Several values for one entry are separate records, joined by “and”; a condition that tells them apart may be missing. Identical values can stand only once. Inconclusive results are not listed. A call without a number means that no potency is given here. Some structures have more than one record in an assay (separate samples or runs), and their calls can disagree. Activity calls are given as the source filed them. Unless noted, calls come from the whole dose curve; as a rule, active = well fitted curve in the direction sought with a large enough effect in the repeat runs; inconclusive = weak or mixed curves; inactive = no such curve, though single readings can be large; an effect the other way counts as inactive or inconclusive.
# Assays:
# [1] = molecular target: Luciferin 4-monooxygenase (Photinus pyralis) (UniProt P08659); experiment: qHTS assay to identify small molecule inhibitors of firefly luciferase (AID 1224835); note: nearly all actives have a fitted effect of over 25% in size; note: potency is the fitted concentration of half-maximal effect
# Chain of Luciferin 4-monooxygenase (Photinus pyralis) (P08659 whole entry, looked up): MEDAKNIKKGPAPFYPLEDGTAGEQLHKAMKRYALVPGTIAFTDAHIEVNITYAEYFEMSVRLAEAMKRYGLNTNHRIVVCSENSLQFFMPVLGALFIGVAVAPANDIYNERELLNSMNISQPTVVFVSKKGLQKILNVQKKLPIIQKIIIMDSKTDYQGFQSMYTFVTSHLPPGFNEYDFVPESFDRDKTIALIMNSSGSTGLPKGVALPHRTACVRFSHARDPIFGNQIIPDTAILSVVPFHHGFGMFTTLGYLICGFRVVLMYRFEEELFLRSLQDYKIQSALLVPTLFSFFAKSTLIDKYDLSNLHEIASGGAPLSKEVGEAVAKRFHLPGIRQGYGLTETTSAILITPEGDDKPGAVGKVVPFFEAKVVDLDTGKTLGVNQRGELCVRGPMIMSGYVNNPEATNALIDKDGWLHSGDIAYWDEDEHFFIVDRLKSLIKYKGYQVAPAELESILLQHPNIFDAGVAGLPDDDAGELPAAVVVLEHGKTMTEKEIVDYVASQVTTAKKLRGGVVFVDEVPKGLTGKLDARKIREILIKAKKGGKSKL
# Outline: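 Inhibition of purified Photinus luciferase is measured by luminescence. Substrate levels (D-luciferin, ATP) sit at their KM values. Each compound is tested in a concentration series.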
# [2] = qHTS assay to identify small molecule agonists of the constitutive androstane receptor (CAR) signaling pathway - cell viability counter screen (AID 1224836); note: nearly all actives have a fitted effect of over 45% in size
# Outline: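 Counter screen multiplexed with the CAR reporter readout: HepG2 cells co-transfected with hCAR and the CYP2B6-2.2kb construct receive a 15-concentration compound series and 0.75 uM PK11195 (final), then CellTiter-Fluor fluorescence is read after 23 h.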
# [3] = molecular target: Nuclear receptor subfamily 1 group I member 3 (Homo sapiens) (UniProt Q14994); experiment: qHTS assay to identify small molecule antagonists of the constitutive androstane receptor (CAR) signaling pathway (AID 1224838);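 note: HepG2 cells stably expressing hCAR with CYP2B6 luciferase reporter stimulated by CITCO; nearly all actives have a fitted effect of over 40% in size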; note: potency is the fitted concentration of half-maximal effect
# Chain of Nuclear receptor subfamily 1 group I member 3 (Homo sapiens) (Q14994 whole entry, looked up): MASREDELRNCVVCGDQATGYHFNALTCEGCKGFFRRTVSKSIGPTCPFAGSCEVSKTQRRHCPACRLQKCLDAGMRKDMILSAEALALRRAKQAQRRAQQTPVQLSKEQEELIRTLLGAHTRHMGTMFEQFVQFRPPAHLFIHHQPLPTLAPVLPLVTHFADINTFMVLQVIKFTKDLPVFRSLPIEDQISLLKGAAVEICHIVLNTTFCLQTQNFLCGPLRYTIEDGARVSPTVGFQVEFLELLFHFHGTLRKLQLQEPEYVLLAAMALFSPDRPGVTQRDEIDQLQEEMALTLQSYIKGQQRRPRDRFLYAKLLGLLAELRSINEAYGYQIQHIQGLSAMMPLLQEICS
# Outline: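 Cell line: HepG2 double-stable for hCAR and CYP2B6-2.2kb reporter. Agonist: CITCO, 50 nM final. Compounds: 15 concentrations, 24 h, 37 C. Detection: ONE-Glo luminescence.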
# [4] = molecular target: Nuclear receptor subfamily 1 group I member 3 (Homo sapiens) (UniProt Q14994); experiment: qHTS assay to identify small molecule agonists of the constitutive androstane receptor (CAR) signaling pathway (AID 1224839); note: nearly all actives have a fitted effect of over 15% in size; note: potency is the fitted concentration of half-maximal effect
# Outline: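 A 15-concentration quantitative screen uses HepG2 cells co-transfected stably with human CAR and CYP2B6-2.2kb reporter. Treatment lasts 24 h with 0.75 uM PK11195 final present; ONE-Glo luminescence is the signal.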
# [5] = qHTS assay to identify small molecule antagonists of the estrogen related receptor signaling pathway with the pleiotropic PPARgamma coactivator (PGC) from Tox21 10K library - cell viability counter screen (AID 1224840; active = well fitted cell-killing curve with a large enough effect in the repeat runs, not every such curve was filed as active; note: nearly all actives have a fitted effect of over 40% in size; note: potency is the fitted concentration of half-maximal effect)
# Outline: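 Following seeding of 2,000 PGC/ERR cells/well and 6 hours' incubation, test compounds were delivered in DMSO. The plates then sat 17.5 hours at 37 C before a fluorogenic live-cell protease reagent (CellTiter-Fluor) was read after 30 min.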
# [6] = molecular target: Thyrotropin receptor (Homo sapiens) (UniProt P16473); experiment: qHTS assay to identify small molecule agonists of the thyroid stimulating hormone receptor (TSHR) signaling pathway (AID 1224843; calls by dose curve; note: nearly all actives have a fitted effect of over 45% in size; note: potency is the fitted concentration of half-maximal effect)
# Chain of Thyrotropin receptor (Homo sapiens) (P16473 whole entry, looked up): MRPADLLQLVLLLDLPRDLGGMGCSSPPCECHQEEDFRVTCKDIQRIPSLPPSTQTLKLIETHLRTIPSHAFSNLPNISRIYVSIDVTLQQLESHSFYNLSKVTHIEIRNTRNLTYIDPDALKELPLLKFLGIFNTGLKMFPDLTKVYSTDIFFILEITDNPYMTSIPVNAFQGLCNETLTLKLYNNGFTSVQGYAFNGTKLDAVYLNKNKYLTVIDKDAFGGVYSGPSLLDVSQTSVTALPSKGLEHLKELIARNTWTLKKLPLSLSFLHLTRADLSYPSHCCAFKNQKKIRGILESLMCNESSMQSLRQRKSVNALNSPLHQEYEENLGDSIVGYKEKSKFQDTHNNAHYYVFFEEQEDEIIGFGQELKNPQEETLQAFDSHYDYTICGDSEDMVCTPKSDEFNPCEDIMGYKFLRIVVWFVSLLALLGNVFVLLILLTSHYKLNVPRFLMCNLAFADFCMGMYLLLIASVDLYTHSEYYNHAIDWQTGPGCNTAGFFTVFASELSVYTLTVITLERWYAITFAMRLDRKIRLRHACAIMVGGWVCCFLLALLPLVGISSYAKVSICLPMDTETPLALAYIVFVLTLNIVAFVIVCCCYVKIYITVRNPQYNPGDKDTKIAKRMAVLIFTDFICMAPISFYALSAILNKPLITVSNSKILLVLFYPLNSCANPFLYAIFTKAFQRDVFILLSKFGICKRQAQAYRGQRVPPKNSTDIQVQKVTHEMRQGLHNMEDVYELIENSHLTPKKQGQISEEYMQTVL
# Outline: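 Screening of the Tox21 10K collection used HEK293 cells engineered with TSHR at 800 cells per well. After a 30-min room-temperature compound exposure, HTRF cAMP reagents were added and fluorescence recorded 1 h later.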
# [7] = qHTS assay to identify small molecule agonists of the hypoxia (HIF-1) signaling pathway - cell viability counter screen (AID 1224844; calls by dose curve; note: nearly all actives have a fitted effect of over 50% in size)
# Outline: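 Cells (HRE-bla ME-180, 2,000 per well) sat 5 hrs at 37C, got compound for 17 hrs, were read for CCF4-AM FRET, and were finally lysed with CellTiter-Glo for a 30 min room-temperature luminescence read.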
# [8] = qHTS assay to identify small molecule agonists of H2AX (AID 1224845; active = well fitted activation curve with a large enough effect in the signal ratio in the repeat runs, not every such curve was filed as active; the % refers to the signal ratio)
# Outline: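 Phospho-H2AX Ser139 measured by HTRF (ex 320 nm; em 665 and 620 nm) after 24 hr antibody incubation. Compounds, 15 concentrations, 0.76% DMSO, were applied to CHO-K1 cells for 3hr at 37C before lysis.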
# [9] = qHTS assay to identify small molecule agonists of the hypoxia (HIF-1) signaling pathway (AID 1224846; active = well fitted activation curve with a large enough effect in the signal ratio in the repeat runs, not every such curve was filed as active; the % refers to the signal ratio)
# Outline: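 A low-serum medium (0.5% dialyzed FBS) holding 2,000 HRE-bla ME-180 cells per well is preincubated for 5 hrs, dosed with compounds by pintool, and kept a further 17 hrs at 37C, 5% CO2 before CCF4-AM FRET detection of beta-lactamase.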
# [10] = qHTS assay to identify small molecule agonists of H2AX - cell viability counter screen (AID 1224847; calls by dose curve; note: top concentration of the series differs between compounds; nearly all actives have a fitted effect of over 30% in size)
# Outline: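 We seed wild-type CHO-K1 cells overnight, treat them for 3 hr at 37C with compounds in 15-concentration series, and quantify remaining viability by CellTiter-Glo luminescence.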
# [11] = qHTS RealTime-Glo MT Cell Viability Assay in HepG2 cells - 24 hour (AID 1224867); note: nearly all actives have a fitted effect of over 50% in size
# Outline: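 Luminescence read-out: viable HepG2 cells reduce a prosubstrate to a NanoLuc substrate, giving a signal proportional to live cell number. Reads taken at 0, 8, 16, 24, 32 and 40 h of compound exposure at 37 C.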
# [12] = qHTS RealTime-Glo MT Cell Viability Assay in HEK293 cells - 32 hour (AID 1224868); note: top concentration of the series differs between compounds; nearly all actives have a fitted effect of over 50% in size
# Outline: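 Nonlytic real-time viability readout: viable cells convert prosubstrate to NanoLuc substrate, giving luminescence proportional to live cell number. HEK293, 600 cells/well, compound added after 5 h, continuous culture at 37 C.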
# [13] = A CellTox Green Cytotoxicity Assay to monitor cytotoxicity in HEK293 cells - 0 hour (AID 1224869); note: nearly all actives have a fitted effect of over 50% in size
# Outline: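 Fluorescence intensity, read at 0, 8, 16, 24, 32 and 40 h of compound treatment, reflected dye binding to DNA of dead HEK293 cells; compounds (23 nL, DMSO) were added 5 h after plating cells with reagent.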
# [14] = qHTS assay to identify small molecule antagonists of the estrogen related receptor signaling pathway with the pleiotropic PPARgamma coactivator (PGC) from Tox21 10K library (AID 1224841; call rule not given here; note: potency is the fitted concentration of half-maximal effect)
# Outline: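 qHTS antagonist format: PGC/ERR cells, 2k/well, compound in DMSO by pin transfer after 6 h attachment, 18 h treatment at 37 C, One-Glo luminescence read at 30 min.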
# [15] = qHTS assay to identify small molecule agonists of the estrogen related receptor signaling pathway with the pleiotropic PPARgamma coactivator (PGC) from Tox21 10K library (AID 1224842); note: nearly all actives have a fitted effect of over 15% in size; note: potency is the fitted concentration of half-maximal effect
# Outline: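 Luminescence from One-Glo (30 min, room temperature) measured after PGC/ERR cells had 18 h at 37 C with pinned compound (23 nL in DMSO). Cells had been seeded at 2,000 per well and pre-incubated 6 h.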
# [16] = qHTS assay to identify small molecule antagonists of the estrogen related receptor (ERR) signaling pathway from Tox21 library (AID 1224848); note: nearly all actives have a fitted effect of over 50% in size; note: potency is the fitted concentration of half-maximal effect
# Outline: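 Antagonist-mode screen of the Tox21 10K library in an NTP-provided ERR reporter cell line; 18 h compound exposure at 37 C, luminescence measured with ONE-Glo.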
# [17] = qHTS assay to identify small molecule agonists of the estrogen related receptor (ERR) signaling pathway from Tox21 library (AID 1224849; calls by dose curve; note: nearly all actives have a fitted effect of over 15% in size); conditions: ERR reporter cell line, ONE-Glo luciferase, 18 h; at 92.4 µM (top of the series)
# Outline: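 Screening used an NTP-provided ERR luciferase cell line. Compounds in DMSO were added 6 h after seeding and left 18 h at 37 C before a 30 min ONE-Glo step and luminescence reading.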
# [18] = qHTS assay to identify small molecule antagonists of the constitutive androstane receptor (CAR) signaling pathway - cell viability counter screen (AID 1224837); note: nearly all actives have a fitted effect of over 45% in size
# Outline: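 Counter screen run in HepG2-CYP2B6-hCAR cells: 4 hr settle, compound titration (15 concentrations) with 50 nM CITCO, 23 hr at 37 C/5% CO2, CellTiter-Fluor fluorescence.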
Compound,Potency [1],Potency [2],Potency [3],Potency [4],Potency [5],Potency [6],Potency [7],Potency [8],outcome [9],Potency [10],outcome [11],Potency [12],Potency [13],Potency [14],Potency [15],Potency [16],"activity change, positive = activation [17]",Potency [18]
O=C/C=C/c1ccccc1,inactive and 44.8 µM (active),inactive,inactive,inactive,inactive,inactive,inactive,inactive,inactive,inactive,inactive,inactive,,,,,,
CC[N+](=O)[O-],inactive,inactive,inactive,inactive,inactive,inactive,,inactive,inactive,inactive,inactive,inactive,inactive,,,,,
COP(=S)(OC)SCN1C(=O)c2ccccc2C1=O,71.5 µM (active) and 63.3 µM (active) and inactive,inactive,,,inactive,inactive,inactive,inactive,inactive,inactive,inactive,inactive,,,,,,
CCSC(=O)N1CCCCCC1,inactive,inactive,26.5 µM (active) and inactive,inactive,inactive,inactive,inactive,inactive,inactive,inactive,inactive,inactive,,inactive,inactive,inactive,-10.2% (inactive) and -0.0309% (inactive),
COS(=O)(=O)OC,inactive,inactive,,,inactive,,,inactive,inactive,inactive,inactive,inactive,,,,,,
Nc1ncc([N+](=O)[O-])s1,inactive,inactive,,,inactive,inactive,,inactive,inactive,inactive,inactive,inactive,,inactive,inactive,inactive,2.32% (inactive) and 6.46% (inactive),inactive
CNc1cnn(-c2cccc(C(F)(F)F)c2)c(=O)c1Cl,34.3 µM (active) and 39.9 µM (active),inactive,inactive,16.6 µM (active) and 24.3 µM (active),inactive,,inactive,inactive,inactive,inactive,inactive,inactive,,,,,,
Cc1cccc(C)c1NC(=O)CN1CCCC1=O,inactive,inactive,,,inactive,,inactive,inactive,inactive,inactive,inactive,inactive,,,,,,inactive
O=C(O)C(Br)Br,inactive,inactive,inactive,inactive,inactive,,inactive,inactive,inactive,inactive,inactive,inactive,,,,,,
CN1C(=O)CCS(=O)(=O)C1c1ccc(Cl)cc1 (stereo not drawn),inactive,inactive,,,inactive,inactive,inactive,inactive,,inactive,inactive,inactive,inactive,,,,,
COC(=O)Nc1cccc(OC(=O)Nc2cccc(C)c2)c1,6.33 µM (active) and 12.6 µM (active),inactive,inactive,30.6 µM (active) and 4.86 µM (active),inactive,,inactive,inactive,inactive,inactive,inactive,inactive,inactive,inactive,13.7 µM (active),inactive,26.6% (active) and 34.9% (active),
Cc1ccccc1N,inactive,inactive,inactive,inactive,inactive,1.08 µM (active) and inactive,inactive,inactive,inactive,inactive,inactive,inactive,inactive,,,,,
C=C(C)C(=O)OCC(CC)CCCC (stereo not drawn),inactive,inactive,,,39.3 µM (active) and inactive,inactive,,inactive,inactive,inactive,inactive,inactive,,31.2 µM (active) and inactive,inactive,24.8 µM (active) and inactive,-78.2% (inactive) and 4.6% (inactive),
CNC(=O)O/N=C(\SC)C(=O)N(C)C,inactive,inactive,inactive,inactive,inactive,inactive,inactive,inactive,inactive,inactive,inactive,inactive,inactive,inactive,inactive,inactive,,
OCCCCO,,inactive,inactive,inactive,inactive,inactive,inactive,inactive,inactive,inactive,inactive,inactive,inactive,inactive,inactive,inactive,2.81% (inactive) and 0.133% (inactive),
NNc1ccccc1,inactive,inactive,inactive,48 µM (active) and 68.5 µM (active),inactive,inactive,inactive,inactive,inactive,inactive,inactive,inactive,,,,,,
C[C@H]1C(=O)O[C@@H]2CCN3CC=C(COC(=O)[C@](C)(O)[C@]1(C)O)[C@H]23,inactive,inactive,,,inactive,inactive,,,,inactive,inactive,inactive,,,,,,inactive
